In PubChem BioAssay (NCI):
This is part of a sample that, as a whole, favours compounds with a hit. Of some 79,000 tested, about 15% had one in any assay. The source made the active and inactive calls. No stated cut-off is given here; in the data, active means growth inhibition above about 70%; inactive means the rest.

Experiment: NCI Yeast Anticancer Drug Screen. Data for the cln2 rad14 strain (AID 165);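 further: 0% = growth equal to vehicle treated cultures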
Conditions: S. cerevisiae cln2 rad14 strain, at 50.0 µM, active compounds read high
Method in brief: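 Relative to vehicle controls, growth inhibition of compound-treated cln2 rad14 yeast was recorded.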
In the case of `CCOC(=O)c1c(N)sc2c1C(C(=O)OCC)CCC2` (stereo not given), the growth inhibition is reported as -24.1% (inactive). In the case of `Cc1cc(N(CCCOS(C)(=O)=O)CCCOS(C)(=O)=O)ccc1C=Nc1cc(Cl)c(O)c(Cl)c1`, the growth inhibition is reported as 8.65% (inactive). In the case of `COc1ccc2c(c1)OC[C@@H]1c3cc(NS(=O)(=O)c4ccccc4)cc(OC)c3O[C@H]21`, the growth inhibition is reported as 30.3% (inactive). With `CC(NC(=O)N=Nc1ccccc1)C(=O)O` (stereo not given) the growth inhibition was -39% (inactive). With `O=C1CSC(/C(=C\c2ccc(Cl)cc2)c2nc3ccccc3[nH]2)=N1` the growth inhibition was 11.7% (inactive). With `Oc1ccc(Br)cc1/C=N\NC(=S)Nc1ccc2cn[nH]c2c1` the growth inhibition was 24.9% (inactive). In the case of `Cc1cc2c(cc1C)NC(C)CC(=O)N2` (stereo not given), the growth inhibition is reported as 14.1% (inactive). For `COC(=O)/C=C/C(=N/N(C)c1ccccc1)c1ccccc1`, the growth inhibition was -49% (inactive). In the case of `Fc1ccc(C=C2c3ccccc3-c3ccccc32)cc1`, the growth inhibition is reported as 39.2% (inactive). With `COC(=O)Nc1nc2ccc(-n3c(C)nc4ccccc4c3=O)cc2[nH]1` the growth inhibition was 8.5% (inactive). For `CCOC(=O)c1sc(N)nc1O`, the growth inhibition was 5.85% (inactive). In the case of `COc1ccccc1NC(=O)Cc1nc(=O)[nH]c(=O)[nH]1`, the growth inhibition is reported as -0.35% (inactive). With `CCCCCCCCSC(SCCCCCCCC)=C1C(=O)N(c2ccccc2)N=C1C` the growth inhibition was 19.6% (inactive). With `NC(=O)/C(=N/O)c1ccccc1` the growth inhibition was 1.25% (inactive). For `O=C1CN(CCN2CCCCC2)CC(=O)N2CCCCN12`, the growth inhibition was 9.2% (inactive). With `CC1=NOC(=O)/C1=C/c1ccc(C)cc1` the growth inhibition was 2.55% (inactive). In the case of `CC(=O)Nc1ccc(S(=O)(=O)c2ccc(NC(C)=O)cc2)cc1`, the growth inhibition is reported as -6.2% (inactive). In the case of `CCN(CC)CCOc1cccc(Oc2ccccc2)c1`, the growth inhibition is reported as 68.2% (inactive). For `COc1cccc2c1c1ccc3c(c1n2C)C(=O)C=CC3=O`, the growth inhibition was 11.2% (inactive). For `CCn1c(=O)c2[nH]c(-n3c(Cl)nc4c3c(=O)n(CC)c(=O)n4CC)nc2n(CC)c1=O`, the growth inhibition was 14.2% (inactive). In the case of `C/C(=N\NS(=O)(=O)c1ccc(C)cc1)P(=O)(O)O`, the growth inhibition is reported as 8.1% (inactive). With `Cc1ccc2ccccc2[n+]1CC(=O)c1ccc([N+](=O)[O-])cc1` the growth inhibition was 9.95% (inactive). In the case of `COc1ccc(NC(=O)CCc2cc(C(C)(C)C)n[nH]2)cc1`, the growth inhibition is reported as 12.6% (inactive). For `CS/C(=C\c1ccc2cc(C)ccc2[n+]1C)N1CCOCC1`, the growth inhibition was -2.05% (inactive). With `C=C(CN(C)C)c1ccccn1` the growth inhibition was -16.8% (inactive). In the case of `CC(C)(C)c1cc(C(=O)O)c2c(c1)C(=O)OC2(c1ccccc1)c1ccccc1C(=O)O` (stereo not given), the growth inhibition is reported as 9.95% (inactive). In the case of `Cc1cc(=O)oc2c(CNC(CC(C)C)C(=O)O)c(O)ccc12` (stereo not given), the growth inhibition is reported as -16.4% (inactive). For `COC(=O)CC(C)N(c1cccc(Cl)c1)S(=O)(=O)c1ccc(C)cc1` (stereo not given), the growth inhibition was -30.9% (inactive). For `CC(=C/c1ccccc1)/C=C1/NC(=S)N(CN2CCCCCC2)C1=O`, the growth inhibition was -10.2% (inactive). For `Cc1cc(NCCN(C)C)nc(Nc2ccc(Cl)cc2)n1`, the growth inhibition was -13.9% (inactive). With `CC(CCC(=O)O)[C@H]1CCC2[C@@H]3CC[C@@H]4CC(O)CC[C@]4(C)C3CC[C@@]21C` (stereo not given in full) the growth inhibition was -0.1% (inactive). In the case of `CC/C(C=O)=C\NC(=O)Nc1ccccc1`, the growth inhibition is reported as -22.9% (inactive). For `C=CCNC(=O)CCCCCCC/C=C\CCCCCCCC`, the growth inhibition was -27.6% (inactive). In the case of `N#C/C(=C\c1cccs1)C(=O)c1ccco1`, the growth inhibition is reported as 25.2% (inactive). For `c1ccc2c(c1)OP1(=NP3(=NP4(=NP5(=N1)Oc1ccccc1-c1ccccc1O5)Oc1ccccc1-c1ccccc1O4)Oc1ccccc1-c1ccccc1O3)Oc1ccccc1-2`, the growth inhibition was -4.1% (inactive). For `CN(C)C(=O)C1Cc2ccccc2CC1C(=O)N(C)C` (stereo not given), the growth inhibition was -21.5% (inactive). In the case of `CCCCCC(O)(CCCC)CCCC`, the growth inhibition is reported as -12.6% (inactive). In the case of `COc1cc(OC)c(C(=O)/C=C/c2ccncc2)cc1C(=O)O`, the growth inhibition is reported as 13.3% (inactive). In the case of `C[C@H]1CC[C@@H](C(C)(C)O)CC2=C1CC[C@@H]2C`, the growth inhibition is reported as 0.15% (inactive). For `Cn1c(N2CCCC2)c(C=O)c(=O)n(C)c1=O`, the growth inhibition was 21.3% (inactive).

Experiment: NCI Yeast Anticancer Drug Screen. Data for the bub3 strain (AID 167)
Conditions: S. cerevisiae bub3 mutant strain, at 50.0 µM, active compounds read high
Method in brief: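 Growth of a checkpoint-deficient yeast mutant is measured after compound exposure. Values represent inhibition relative to vehicle.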
For `CCOC(=O)c1c(N)sc2c1C(C(=O)OCC)CCC2` (stereo not given), the growth inhibition was 19.4% (inactive). With `Cc1cc(N(CCCOS(C)(=O)=O)CCCOS(C)(=O)=O)ccc1C=Nc1cc(Cl)c(O)c(Cl)c1` the growth inhibition was 34.7% (inactive). With `COc1ccc2c(c1)OC[C@@H]1c3cc(NS(=O)(=O)c4ccccc4)cc(OC)c3O[C@H]21` the growth inhibition was 58.8% (inactive). In the case of `CC(NC(=O)N=Nc1ccccc1)C(=O)O` (stereo not given), the growth inhibition is reported as -11.1% (inactive). For `O=C1CSC(/C(=C\c2ccc(Cl)cc2)c2nc3ccccc3[nH]2)=N1`, the growth inhibition was 12.2% (inactive). With `Oc1ccc(Br)cc1/C=N\NC(=S)Nc1ccc2cn[nH]c2c1` the growth inhibition was 2.1% (inactive). For `Cc1cc2c(cc1C)NC(C)CC(=O)N2` (stereo not given), the growth inhibition was -0.2% (inactive). In the case of `COC(=O)/C=C/C(=N/N(C)c1ccccc1)c1ccccc1`, the growth inhibition is reported as 11% (inactive). For `Fc1ccc(C=C2c3ccccc3-c3ccccc32)cc1`, the growth inhibition was 11.7% (inactive). In the case of `COC(=O)Nc1nc2ccc(-n3c(C)nc4ccccc4c3=O)cc2[nH]1`, the growth inhibition is reported as 4.95% (inactive). With `CCOC(=O)c1sc(N)nc1O` the growth inhibition was 6.25% (inactive). In the case of `COc1ccccc1NC(=O)Cc1nc(=O)[nH]c(=O)[nH]1`, the growth inhibition is reported as -4.95% (inactive). With `CCCCCCCCSC(SCCCCCCCC)=C1C(=O)N(c2ccccc2)N=C1C` the growth inhibition was -28.1% (inactive). With `NC(=O)/C(=N/O)c1ccccc1` the growth inhibition was -1.2% (inactive). With `O=C1CN(CCN2CCCCC2)CC(=O)N2CCCCN12` the growth inhibition was -5.75% (inactive). With `CC1=NOC(=O)/C1=C/c1ccc(C)cc1` the growth inhibition was 13.7% (inactive). With `CC(=O)Nc1ccc(S(=O)(=O)c2ccc(NC(C)=O)cc2)cc1` the growth inhibition was -26.5% (inactive). For `CCN(CC)CCOc1cccc(Oc2ccccc2)c1`, the growth inhibition was 53% (inactive). With `COc1cccc2c1c1ccc3c(c1n2C)C(=O)C=CC3=O` the growth inhibition was 4.85% (inactive). With `CCn1c(=O)c2[nH]c(-n3c(Cl)nc4c3c(=O)n(CC)c(=O)n4CC)nc2n(CC)c1=O` the growth inhibition was -0.5% (inactive). With `C/C(=N\NS(=O)(=O)c1ccc(C)cc1)P(=O)(O)O` the growth inhibition was -16.1% (inactive). With `Cc1ccc2ccccc2[n+]1CC(=O)c1ccc([N+](=O)[O-])cc1` the growth inhibition was -11.2% (inactive). With `COc1ccc(NC(=O)CCc2cc(C(C)(C)C)n[nH]2)cc1` the growth inhibition was -16.7% (inactive). In the case of `CS/C(=C\c1ccc2cc(C)ccc2[n+]1C)N1CCOCC1`, the growth inhibition is reported as -45.6% (inactive). With `C=C(CN(C)C)c1ccccn1` the growth inhibition was -13.3% (inactive). With `CC(C)(C)c1cc(C(=O)O)c2c(c1)C(=O)OC2(c1ccccc1)c1ccccc1C(=O)O` (stereo not given) the growth inhibition was 8.75% (inactive). In the case of `Cc1cc(=O)oc2c(CNC(CC(C)C)C(=O)O)c(O)ccc12` (stereo not given), the growth inhibition is reported as -24.8% (inactive). For `COC(=O)CC(C)N(c1cccc(Cl)c1)S(=O)(=O)c1ccc(C)cc1` (stereo not given), the growth inhibition was 24.1% (inactive). For `CC(=C/c1ccccc1)/C=C1/NC(=S)N(CN2CCCCCC2)C1=O`, the growth inhibition was -9.75% (inactive). With `Cc1cc(NCCN(C)C)nc(Nc2ccc(Cl)cc2)n1` the growth inhibition was 10.9% (inactive). For `CC(CCC(=O)O)[C@H]1CCC2[C@@H]3CC[C@@H]4CC(O)CC[C@]4(C)C3CC[C@@]21C` (stereo not given in full), the growth inhibition was -16.1% (inactive). In the case of `CC/C(C=O)=C\NC(=O)Nc1ccccc1`, the growth inhibition is reported as -26.6% (inactive). In the case of `C=CCNC(=O)CCCCCCC/C=C\CCCCCCCC`, the growth inhibition is reported as -2.85% (inactive). For `N#C/C(=C\c1cccs1)C(=O)c1ccco1`, the growth inhibition was 17.2% (inactive). In the case of `c1ccc2c(c1)OP1(=NP3(=NP4(=NP5(=N1)Oc1ccccc1-c1ccccc1O5)Oc1ccccc1-c1ccccc1O4)Oc1ccccc1-c1ccccc1O3)Oc1ccccc1-2`, the growth inhibition is reported as -1.1% (inactive). With `CN(C)C(=O)C1Cc2ccccc2CC1C(=O)N(C)C` (stereo not given) the growth inhibition was -3.6% (inactive). With `CCCCCC(O)(CCCC)CCCC` the growth inhibition was -0.55% (inactive). For `COc1cc(OC)c(C(=O)/C=C/c2ccncc2)cc1C(=O)O`, the growth inhibition was 19.6% (inactive). With `C[C@H]1CC[C@@H](C(C)(C)O)CC2=C1CC[C@@H]2C` the growth inhibition was -10.6% (inactive). With `Cn1c(N2CCCC2)c(C=O)c(=O)n(C)c1=O` the growth inhibition was -10.9% (inactive).
